Out of some 390,000 compounds screened, about 2,200 (0.56%) were called active. Not shown: some 3% with an inconclusive outcome. Calls follow the shape of the dose curve; as a rule, active = well fitted inhibition curve with a large enough effect; inconclusive = small, poorly fitted or top-dose-only effect; inactive = no such curve, though single readings can be large or run the other way. Shown is part of a subset that was picked to be rich in actives. Entries that show only a call come without a potency.
These compounds were tested against Chromobox protein homolog 1 (Homo sapiens) (UniProt P83916) (assay: HTS for Inhibitors of HP1-beta Chromodomain Interactions with Methylated Histone Tails). Conditions: AlphaScreen HP1-beta / biotin-H3K9me3 peptide binding; series mostly up to 114 µM.
In short: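 Compound inhibition of the preformed complex between 50 nM HP1-beta and 50 nM biotinylated H3K9me3 peptide was read by AlphaScreen. Buffer was PBS pH 7.4 with 0.01% Tween-20. Incubations ran 30 min at room temperature, with 10 ug/mL donor/acceptor beads.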
Also: nearly all actives have a fitted effect of over 70% in size.
Potency is read from the fitted curve at half-maximal effect.

Sequence of Chromobox protein homolog 1 (Homo sapiens) (P83916 whole entry, looked up): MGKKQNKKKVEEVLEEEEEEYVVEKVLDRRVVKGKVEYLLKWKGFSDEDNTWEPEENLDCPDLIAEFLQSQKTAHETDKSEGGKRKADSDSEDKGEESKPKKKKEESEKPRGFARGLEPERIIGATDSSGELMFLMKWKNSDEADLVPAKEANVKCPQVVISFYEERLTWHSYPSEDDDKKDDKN

Compound	Potency
O=C(CN1CCN(c2ncc(C(F)(F)F)cc2Cl)CC1)Nc1ccc2c(c1)OCO2	inactive
Cc1ccccc1Nc1c(-c2ccccc2)nc2ncccn12	inactive
Cc1cc2nn(-c3ccc(Cl)cc3)nc2cc1NC(=O)C(C)C	inactive
COc1ccc(CCN2C(=O)N(c3cccc(OC)c3)C(=O)C2CC(=O)Nc2ccccc2)cc1 (stereo unspecified)	inactive
CCOC(=O)c1cc(-c2ccc(OC)c(S(=O)(=O)Nc3ccc(OC)cc3OC)c2)on1	inactive
COc1cc(NC(=O)c2nn(-c3ccc(C)cc3)c(=O)c3c2c2ccccc2n3C)cc(OC)c1OC	inactive
O=[N+]([O-])c1ccc(N/N=C2/CCCCC2c2ccccn2)c([N+](=O)[O-])c1 (stereo unspecified)	35.5 µM (active)
CCc1nc2nc(C)cc(Nc3ccc(F)c(Cl)c3)n2n1	inactive
COc1ccccc1N1CCN(C(CNC(=O)C(=O)NCc2ccc(C)cc2)c2cccnc2)CC1 (stereo unspecified)	inactive
CCCN1CCC(=O)N(C(CSc2ccc(C)cc2)Cc2ccccc2)CC1 (stereo unspecified)	inactive
C=CC1=C(C(=O)O)N2C(=O)[C@@H](NC(=O)/C(=N/OCC(=O)O)c3csc(N)n3)[C@H]2SC1	14.1 µM (active)
COc1ccc(S(=O)(=O)c2c(Nc3cccc(Cl)c3)sc(C(=O)c3ccccc3)c2N)cc1	inactive
COc1cc(/C=C2/SC(=S)N(Cc3ccccc3)C2=O)cc(OC)c1O	20 µM (active)
COc1ccc(Br)cc1C1C2C=CCC(C)C2C(=O)N1Cc1ccccc1 (stereo unspecified)	inactive
COc1ccc(Cc2nc3ccc(C(=O)NCc4ccccc4C)cc3o2)cc1	inactive
CC(=O)Nc1ccc(S(=O)(=O)N2CCN(c3ccccc3)CC2)cc1	inactive
COc1cc(/C=C/C(=O)OCC(=O)Nc2cccc(Oc3ccccc3)c2)ccc1O	inactive
O=C(O)C1CCN(c2ccc([N+](=O)[O-])cc2[N+](=O)[O-])CC1	inactive
COc1ccc(C(=O)COC(=O)CCCC(=O)Nc2cc(C(F)(F)F)ccc2Cl)cc1	inactive
CCN(Cc1ccccc1)S(=O)(=O)c1ccc2c(c1)CCCN2C(C)=O	inactive
Cc1ccc(CNC(=O)CCc2c(C)nn(-c3ccc(N4CCCC4)nn3)c2C)cc1	inactive
O=C(c1ccc2c(=O)n(Cc3ccco3)c(=S)[nH]c2c1)N1CCCC1	inactive
Cc1cccc(C)c1NC(=O)CNC(=O)C1CCCC1	inactive
CN=c1scc(-c2cc(OC)ccc2OC)n1/N=C/c1c(C)[nH]c2ccccc12	31.6 µM (active)

Compound	Potency
CCCNC(=O)C1CCC(Cn2c(=O)c3sccc3n(Cc3ccccc3F)c2=O)CC1 (stereo unspecified)	inactive
O=C1/C(=C/c2ccc3c(c2)OCO3)CCC/C1=C\c1ccc2c(c1)OCO2	28.2 µM (active)
COc1ccc(N(C)C(=O)C2CCN(S(=O)(=O)c3cc(Br)cc4c3N(C(C)=O)CC4)CC2)cc1	inactive
CCN(CC)S(=O)(=O)c1cccc(NC(=O)c2ccc(S(=O)(=O)N3CCCC3)cc2)c1	inactive
COC(=O)c1ccccc1NC(=O)C(Cc1ccccc1)N1Cc2ccccc2C1=O (stereo unspecified)	inactive
COc1cccc(-c2nc(S(=O)(=O)c3ccc(C)cc3)c(NCc3ccccc3)o2)c1	inactive
FC(F)(F)c1cc(Nc2nc3ccccc3c3nncn23)ccc1Cl	inactive
COc1cccc(NC(=O)N2CCN(C(=O)c3nsc4ccccc34)CC2)c1	inactive
Cc1ccc(Cl)cc1NC(=O)CSc1nccn1C	inactive
CCn1c2c(c(=O)n3ncc(C(=O)N4CCN(c5ccccc5)CC4)c13)CN(Cc1ccc(OC)cc1)CC2	inactive
Cc1cc(Nc2cc(N3CCN(C)CC3)nc(Sc3ccc(NC(=O)C4CC4)cc3)n2)n[nH]1	inactive
O=C(Nc1cc2c3c(c1)C1CCCC1CN3CC1CCCC21)c1ccc([N+](=O)[O-])cc1 (stereo unspecified)	11.2 µM (active)
CC(C)(C)C(=O)OCc1nc(-c2ccc(O)c(O)c2)cs1	70.8 µM (active)
CC(C)C(=O)Nc1nc2c(s1)CC(C(C)(C)C)CC2 (stereo unspecified)	inactive
COc1ccccc1CNC(=O)C(=O)NCC(c1cccs1)S(=O)(=O)c1cccs1 (stereo unspecified)	inactive
CCN(CC)C(=O)CSc1nc2cc3c(cc2c(=O)n1CCCC(=O)NCc1ccc2c(c1)OCO2)OCO3	inactive
Cc1nnc(C)n1-c1ccc(C(=O)Nc2cccc(Br)c2)cc1	inactive
Cc1c(S(=O)(=O)NCc2ccccc2)c(=O)n(C)c(=O)n1C	inactive
Cc1cccc(C)c1Nc1c(-c2ccccc2O)nc2ncccn12	inactive
COc1ccc(CNC(=O)C2CCC(CNc3c(N4CCOCC4)c(=O)c3=O)CC2)cc1 (stereo unspecified)	inactive
Cc1ccc(SCC(CC(C)C)N2CCN(CCc3ccccc3)CCC2=O)cc1 (stereo unspecified)	inactive
Cc1oc2ccc(O)c(CN3CCCCC3)c2c1C(=O)Nc1cccc(C(F)(F)F)c1	inactive
CC1=C(c2ccc(C)c(C)c2)S(=O)(=O)NC1=NCc1ccccc1Cl	inactive
CC1(C)CCc2cc(S(=O)(=O)N3CCN(c4nc(-c5cccs5)nc5ccccc45)CC3)ccc2O1	inactive

Compound	Potency
Cc1ccccc1C(=O)Nc1ccc(N2CCCCCC2)cc1	35.5 µM (active)
COc1ccc(OCc2n[nH]c(=S)n2N)cc1	10 µM (active)
CN1CCN(C(CNC(=O)c2ccccc2F)c2ccc3c(c2)OCO3)CC1 (stereo unspecified)	inactive
Cc1c(NC(=O)c2cc(=O)c3ccccc3o2)c(=O)n(-c2ccccc2)n1C	inactive
O=C1C[C@@H](c2ccc3ccccc3c2)N1S(=O)(=O)c1ccccc1[N+](=O)[O-]	inactive
COc1ccc(CCNC(=O)c2ccc3c(c2)sc2nc(-c4ccc(C)cc4)cn23)cc1OC	inactive
Cc1ccc2c(c1)N(C(=O)Nc1ccc(Br)cc1F)CCO2	inactive
CCOc1ccc(CNC(=O)CCc2c(C)nn(-c3ccc(N4CCCCC4)nn3)c2C)cc1	inactive
CCOC(=O)C1=C(CC)Nc2ccccc2N=C1N	inactive
COc1ccc(S(=O)(=O)/N=C2\C=C(NS(=O)(=O)c3ccccc3)C(=O)c3ccccc32)cc1	28.2 µM (active)
Oc1cc2c(cc1O)CN(C(=S)NCCc1ccc(Cl)cc1)CCC2	50.1 µM (active)
Cc1ccc(NC(=O)Cn2cnc3nc4c(cc3c2=O)CCCC4)cc1Cl	inactive
Cc1ccccc1Nc1c([N+](=O)[O-])ccc2nonc12	inactive
COc1ccc(N2CCN(C(CNS(=O)(=O)c3ccc(C)cc3)c3ccccc3)CC2)cc1 (stereo unspecified)	31.6 µM (active)
Cc1cccc(-n2ncc(C(=O)N3CCc4ccccc4C3)c2C2CCN(C(=O)OC(C)(C)C)CC2)c1	inactive
Nc1ccccc1SC(C[N+](=O)[O-])c1ccccc1 (stereo unspecified)	15.8 µM (active)
COc1ccc(NC(=O)CSc2nccn2Cc2ccc3c(c2)OCO3)cc1	inactive
Cc1ccc(NC2=NC(c3ccccc3)n3c(nc(C)cc3=O)N2)cc1 (stereo unspecified)	inactive
COc1cccc(CNC(=O)c2ccc3c(c2)sc2nc(-c4cccc(OC)c4)cn23)c1	inactive
Cc1cc(C)cc(NS(=O)(=O)c2ccc3[nH]cc(C(=O)N4CCCCC4)c(=O)c3c2)c1	inactive
CC(C)(C)C1C/C(=C/c2ccco2)C(=O)/C(=C/c2ccco2)C1 (stereo unspecified)	39.8 µM (active)
O=C(COc1ccccc1)Nc1ccc(N2CCN(C(=O)c3cccs3)CC2)cc1	inactive
CC(C)OC(=O)c1ccc(NCc2cc(O)ccc2O)cc1Cl	39.8 µM (active)
Nc1ncc(S(=O)(=O)Nc2ccc(OC(F)(F)F)cc2)cn1	inactive

Compound	Potency
COc1ccc(NC(=O)N2CCCC(C(=O)Nc3ccccc3OC)C2)cc1 (stereo unspecified)	inactive
CCOC(=O)c1ccc(NC(=O)c2c(NCc3cccs3)sc3c2CCCC3)cc1	inactive
Oc1c(Br)cc(/C=N/NC(=S)NCC2CCCO2)cc1Br (stereo unspecified)	inactive
Oc1ccc2ccccc2c1N=Nc1nccs1	6.31 µM (active)
CCOC(=O)c1ccc(NC(=O)Cn2cc(S(=O)(=O)Cc3ccccc3F)c3ccccc32)cc1	inactive
Cc1nc2c(c(C)nn2-c2ccccc2)c(C)c1CCC(=O)NCCc1ccc(Cl)cc1	inactive
O=C(NC1=CC(=O)c2ccccc2C1=O)c1ccccc1	22.4 µM (active)
c1ccc(Cn2nnc3c(N4CCCCC4)ncnc32)cc1	inactive
CCOC(=O)c1[nH]c(C)c(CCC(=O)N2CCN(c3ccccc3)CC2)c1C	inactive
Cc1ccc(NC(=O)C(=O)NCC(c2cccnc2)N2CCOCC2)cc1 (stereo unspecified)	inactive
O=C(NC(=O)c1ccccc1N1CCCCC1)Nc1ccc(Br)cc1	inactive
COc1ccc(N2CCC(N3CCN(C)C(CCO)C3)CC2)cc1 (stereo unspecified)	inactive
Cc1ccc(CSCC2Nc3ccc(C(=O)N4CCN(c5ccc(F)cc5)CC4)cc3NC2=O)cc1 (stereo unspecified)	20 µM (active)
Cc1cccc(N2CCN(C(=O)c3ccc(Nc4nc5ccccc5n5nnnc45)cc3)CC2)c1C	inactive
CCCN1CCC(=O)N(C(CSc2ccc(OC)cc2)Cc2ccccc2)CC1 (stereo unspecified)	inactive
CCCCNC(=O)Cn1c(SCc2cccc(Cl)c2)nc2ccncc21	inactive
Cc1cc(C)cc(OC(C)C(=O)Nc2nc3c(s2)CCCC3)c1 (stereo unspecified)	inactive
COc1ccc(CCNS(=O)(=O)c2cc(-c3cc(C)no3)ccc2C)cc1OC	inactive
COc1cccc(-c2nc(CS(=O)(=O)CC(=O)N3CCN(c4cc(C)ccc4C)CC3)c(C)o2)c1	inactive
COc1cccc(N2CCN(c3ccc4nnc(CCC(=O)N5CCN(C)CC5)n4n3)CC2)c1	inactive
CN(C)C(=O)CSc1n[nH]c(-c2ccco2)n1	inactive
O=S(=O)(Nc1ccc2nc(-c3cccc(Cl)c3)oc2c1)c1ccccc1	inactive
COc1cc(C2c3c(oc4ccccc4c3=O)C(=O)N2c2nc(C)c(C)s2)ccc1O (stereo unspecified)	inactive
Cc1ccccc1C(=O)N(Cc1ccc(N(C)C)cc1)CC1CCCO1 (stereo unspecified)	inactive
